Experimental data published in PubChem BioAssay (NCI).
The panel holds about 79,000 compounds, 15% with a hit somewhere; the sample as a whole holds those more often. Unmarked numbers belong to inactive results. Active and inactive are the calls of the source. Rule as the data show it: active = growth inhibition above about 70%; inactive = the rest.

What was measured:
[1] = NCI Yeast Anticancer Drug Screen. Data for the rad50 strain (AID 155);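 also: 0% = growth of vehicle-only cultures of the same strain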; details: S. cerevisiae rad50 strain growth inhibition, active compounds read high
Summary of the method: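 Compounds were tested on a yeast strain with an engineered DNA damage repair alteration; the reported value is growth inhibition normalised to vehicle treatment.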

[2] = NCI Yeast Anticancer Drug Screen. Data for the mec2-1 strain (AID 157); details: S. cerevisiae mec2-1 strain, active compounds read high
Summary of the method: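 Compounds were applied to mec2-1 yeast cells. Their growth was then compared with that of vehicle-treated cultures to give growth inhibition.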

[3] = NCI Yeast Anticancer Drug Screen. Data for the sgs1 mgt1 strain (AID 161);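 also: 0% = growth of cultures given vehicle only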; details: S. cerevisiae sgs1 mgt1 strain, active compounds read high
Summary of the method: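 Percent growth inhibition was derived by comparing compound-exposed mutant yeast with vehicle-exposed cultures. The strain carries alterations in DNA damage repair.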

[4] = NCI Yeast Anticancer Drug Screen. Data for the cln2 rad14 strain (AID 165);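 also: 0% = growth equal to vehicle treated cultures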; details: S. cerevisiae cln2 rad14 strain, active compounds read high
Summary of the method: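 Strain: cln2 rad14 yeast, altered in cell cycle control and DNA damage repair. Read-out: growth inhibition vs vehicle.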

[5] = NCI Yeast Anticancer Drug Screen. Data for the bub3 strain (AID 167); details: S. cerevisiae bub3 mutant strain, active compounds read high
Summary of the method: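 Growth of a checkpoint-deficient yeast mutant is measured after compound exposure. Values represent inhibition relative to vehicle.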

[6] = NCI Yeast Anticancer Drug Screen. Data for the mlh1 rad18 strain (AID 175); details: S. cerevisiae mlh1 rad18 strain growth inhibition, active compounds read high
Summary of the method: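 A repair-deficient yeast strain is exposed to test compound, and growth is scored relative to vehicle-treated controls.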

[7] = at 5.0 µM (retest, dose inferred, filed as 0.5)
[8] = at 50.0 µM (retest, dose inferred, filed as 5.0)

| SMILES | growth inhibition [1, 7] | growth inhibition [1, 8] | growth inhibition ([1]; at 50.0 µM) | growth inhibition [2, 7] | growth inhibition [2, 8] | growth inhibition ([2]; at 50.0 µM) | growth inhibition [3, 7] | growth inhibition [3, 8] | growth inhibition ([3]; at 50.0 µM) | growth inhibition [4, 7] | growth inhibition [4, 8] | growth inhibition ([4]; at 50.0 µM) | growth inhibition [5, 7] | growth inhibition [5, 8] | growth inhibition ([5]; at 50.0 µM) | growth inhibition [6, 7] | growth inhibition [6, 8] | growth inhibition ([6]; at 50.0 µM) |
| --- | --- | --- | --- | --- | --- | --- | --- | --- | --- | --- | --- | --- | --- | --- | --- | --- | --- | --- |
| O=C(O)C1CC2C3(Cl)C(Cl)=C(Cl)C(Cl)C2(CC1c1c2ccc(=O)c(O)c-2oc2c(O)c(O)ccc12)C3(Cl)Cl (stereo not given) | 5% | 96% (active) | 49.9% | 21% | 97% (active) | 49.6% | 3% | 97% (active) | -0.25% | 9% | 93% (active) | 53.2% | -2% | 96% (active) | 46.2% | 4% | 95% (active) | 51.5% |
| CC1=C(C(=O)Nc2ccccc2)C(c2ccccc2F)C(C(=O)Nc2ccccc2)=C(C)N1 | -3% | 27% | 48.4% | -4% | 11% | 44% | -4% | 17% | 31.3% | 0% | 37% | -19.1% | -2% | 28% | 11.6% | -5% | 47% | 50.5% |
| C=C1C[C@@]2(OC)OCC[C@H]3C(C)=CCC(C1=O)[C@]32C(=O)OC (stereo not given in full) | 12% | 96% (active) | 98.5% (active) | 15% | 98% (active) | 92.7% (active) | 15% | 98% (active) | 99.1% (active) | 6% | 93% (active) | 96.8% (active) | -5% | 98% (active) | 98.7% (active) | 4% | 97% (active) | 99% (active) |
| C[n+]1c(/C=C/c2ccc([N+](=O)[O-])cc2)ccc2ccccc21 | 6% | 85% (active) | 42% | -2% | 89% (active) | 60.8% | 2% | 77% (active) | 69.7% | 12% | 77% (active) | 82.7% (active) | -2% | 92% (active) | 11.7% | 16% | 92% (active) | 80.2% (active) |
| O=C1C=CC(=O)N1C1c2ccccc2-c2ccccc21 | 99% (active) | 99% (active) | 99.5% (active) | 100% (active) | 100% (active) | 99.1% (active) | 99% (active) | 100% (active) | 99.5% (active) | 77% (active) | 99% (active) | 98% (active) | 100% (active) | 100% (active) | 99.5% (active) | 99% (active) | 99% (active) | 97.1% (active) |
| Cn1c2ccccc2c2c(C#N)c(C#N)c([N+](=O)[O-])cc21 | 30% | 98% (active) | 97.2% (active) | 29% | 98% (active) | 78.5% (active) | 9% | 98% (active) | 75.2% (active) | 9% | 97% (active) | 42% | 27% | 98% (active) | 93.2% (active) | 26% | 98% (active) | 76.8% (active) |
| O=C(CC1(O)C(=O)Nc2c(Cl)ccc(Cl)c21)c1ccc(Cl)cc1Cl (stereo not given) | 25% | 25% | 91.6% (active) | 13% | 13% | 90.7% (active) | 18% | 18% | 90.8% (active) | -6% | -6% | 91.3% (active) | -2% | -2% | 93.7% (active) | 19% | 19% | 92.2% (active) |
| CN(Cc1ccccc1)c1nc(=[N+](C)C)ss1 | 5% | -1% | 4.35% | -5% | -1% | 8.8% | 11% | 8% | 26.3% | 17% | 15% | -30.9% | 14% | 11% | 12.2% | 10% | 16% | 33.4% |
| CC12CCCC1C1CC=C3CC(OC=O)CCC3(C)C1CC2 (stereo not given) | 1% | 4% | 13.4% | 10% | 3% | 1.5% | 0% | 25% | 40.9% | -37% | -5% | 38.8% | -8% | 44% | -13.4% | -1% | -2% | -12.3% |
| NC(=O)NC(CC(=O)O)C(=O)O (stereo not given) | -6% | 12% | -19.9% | -7% | -4% | -4.35% | -8% | -5% | -6% | -3% | -4% | 65.8% | 3% | -6% | -29.8% | -8% | 4% | -1.7% |
